CtBP-E1A blk: qHTS Assay for Inhibitors of the CtBP/E1A Interaction. AlphaScreen GST-E1A/His-CtBP binding, 1536-well; stronger effect = lower value. CtBP / adenovirus E1A interaction (AlphaScreen). actives 0.49% (n = 340,000). AID 651724, 2012. activity change, % (test concentration not listed); in the data active = activity change below about -65%; inconclusive = mostly about -30% to -63%; note: % is set by controls: 0 for no effect and ±100 for the full control effect
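GST-E1A and His-tagged CtBP (125 nM each as 5X stock) were preincubated with pin-transferred compound for 2 h at 37 °C in the dark, then glutathione donor and nickel acceptor beads were added for 1 h before AlphaScreen reading.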
HP1b binding inh: HTS for Inhibitors of HP1-beta Chromodomain Interactions with Methylated Histone Tails; actives 0.56% (n = 390,000); AlphaScreen HP1-beta / biotin-H3K9me3 peptide binding; Potency, µM (series often up to 114 µM), without a hit: at the top dose activity change, negative = inhibition, usual class: inhibitors; Chromobox protein homolog 1 (Homo sapiens), P83916; note: potency is the fitted concentration of half-maximal effect; nearly all actives have a fitted effect of over 70% in size
Target sequence (P83916 whole entry, looked up): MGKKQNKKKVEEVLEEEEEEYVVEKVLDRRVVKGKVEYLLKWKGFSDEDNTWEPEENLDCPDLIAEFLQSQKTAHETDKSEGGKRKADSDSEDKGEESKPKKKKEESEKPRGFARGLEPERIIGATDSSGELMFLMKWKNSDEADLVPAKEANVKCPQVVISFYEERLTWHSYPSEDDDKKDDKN
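Compound inhibition of the preformed complex between 50 nM HP1-beta and 50 nM biotinylated H3K9me3 peptide was read by AlphaScreen. Buffer was PBS pH 7.4 with 0.01% Tween-20. Incubations ran 30 min at room temperature, with 10 ug/mL donor/acceptor beads.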
Six1-Eya2 blk: qHTS Assay for Inhibitors of the Six1/Eya2 Interaction; Homeobox protein SIX1 (Homo sapiens) + Protein phosphatase EYA2 (Homo sapiens), …; AlphaScreen GST-Six1/His-Eya2 binding, biochemical; stronger effect = lower value; actives 0.56% (n = 360,000); activity change, % (test concentration not listed); in the data active = activity change below about -65%; inconclusive = mostly about -30% to -63%; note: % is set by controls: 0 for no effect and ±100 for the full control effect
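Homogeneous AlphaScreen proximity assay pairing GST-Six1 with His-tagged Eya2 (added as 5X mix: 250 nM and 500 nM) in 50 mM Tris pH 8.0, 300 mM NaCl, 1 mM TCEP. Glutathione donor and nickel acceptor beads; 1 h, 37 °C, dark.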
JMJD2A Tudor inh: qHTS Assay for Inhibitors of JMJD2A-Tudor Domain; Lysine-specific demethylase 4A (Homo sapiens), O75164; AlphaScreen JMJD2A-Tudor / H3K4me3 peptide binding; Potency, µM (titrated, usually from 114 µM), for inactives: top-dose activity change, negative = inhibition, actives largely listed as inhibitors; actives 4.4% (n = 390,000); AID 504339, 2011; note: potency is the fitted concentration of half-maximal effect; % is set by controls: 0 for no effect and ±100 for the full control effect; nearly all actives have a fitted effect of over 50% in size
TDP1 inh: qHTS Assay for Inhibitors of Tyrosyl-DNA Phosphodiesterase (TDP1). Tyrosyl-DNA phosphodiesterase 1 (Homo sapiens), Q9NUW8. recombinant TDP1, AlphaScreen DNA substrate cleavage. Potency, µM (series often up to 130 µM), inactives show at the top dose activity change, negative = inhibition, usual class: inhibitors. actives 0.28% (n = 350,000); note: potency is the fitted concentration of half-maximal effect; % is set by controls: 0 for no effect and ±100 for the full control effect; nearly all actives have a fitted effect of over 40% in size
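Recombinant E. coli-expressed Tdp1 (1 nM) preincubated with compound 15 min at RT, then 5'-biotin/3'-phosphotyrosine-FITC DNA substrate (15 nM) added for 5 min. AlphaScreen beads (10 ug/ml) added, 10 min RT; tyrosine-FITC cleavage read as signal loss.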
BAZ2B block: qHTS Assay for Inhibitors of BAZ2B | Bromodomain adjacent to zinc finger domain protein 2B (Homo sapiens), Q9UIF8 | AlphaScreen BAZ2B-H3K14Ac peptide displacement | Potency, µM (doses to about 114 µM), without a hit: at the top dose activity change, negative = inhibition, actives largely listed as inhibitors | actives 4.4% (n = 360,000) | AID 504333, 2011; note: potency is the fitted concentration of half-maximal effect; % is set by controls: 0 for no effect and ±100 for the full control effect; nearly all actives have a fitted effect of over 60% in size
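AlphaScreen displacement of biotin-H3(5-23)K14Ac peptide (50 nM final) from BAZ2B (50 nM final) in PBS pH 7.4, 0.01% Tween-20; complex preformed 30 min RT, then compounds (top 110 uM) 30 min RT, beads 20 min dark.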
* marks the source's active call; other numbers are inactive results; ? = inconclusive; / = not tested or not shown; [ ] = another dose, or the depositor's remark. Shown are actives, neighbours in structure and some others; about 5.3% of the full set was active somewhere. Unless noted, calls come from the whole dose curve; as a rule, active = well fitted inhibition curve with a large enough effect; inconclusive = small, poorly fitted or top-dose-only effect; inactive = no such curve, though single readings can be large or run the other way.

SMILES	CtBP-E1A blk	HP1b binding inh	Six1-Eya2 blk	JMJD2A Tudor inh	TDP1 inh	BAZ2B block
[Cl][In]([Cl])[Cl]	/	/	/	/	0.5µM*	/
O=C(N/N=C\C1C(=O)NC(=S)N(c2ccccc2)C1=O)c1ccc(O)cc1 (stereo unspecified)	?	22%	?	79µM*	8%	25µM*
CC(N)Cc1c[nH]c2ccc(O)cc12 (stereo unspecified)	-7	39%	-2	-17%	9%[56.1 µM]	/
COc1cccc(CNCCc2cccc(F)c2)c1OC	/	?	3	28µM*	/	79µM*
O=C1C(c2ccccc2)=C(N2CC2)c2ccccc21	?	20µM*	?	45µM*	11%	35µM*
CCNc1cc(N2CCN(C)CC2)ccc1[N+](=O)[O-]	-4	21%	-4	-16%	-3%	11%
COC(=O)[C@H]1C(=O)c2ccccc2O[C@@](C(=O)OC)(c2ccccc2)[C@@H]1c1ccccc1	/	/	/	/	3%[21 µM]	/
COc1ccc(CN2C(=O)CC(=O)NC2=O)cc1	3	28%	1	-5%	0%	0%
CC(C)N1CCN(Cc2cccc([N+](=O)[O-])c2)CC1	8	?	1	0.89µM*	/	50µM*
CC(C)[C@@]1(NC(=O)[C@@H]2C[C@H]3c4cccc5[nH]cc(c45)C[C@@H]3N(C)C2)O[C@@]2(O)[C@H]3CCCN3C(=O)[C@H](Cc3ccccc3)N2C1=O	/	/	/	/	14%	/
[Cl-].[Cl-].[Hg+2]	/	/	/	/	35µM*	/
Cc1cc(O)c2c(c1)C(=O)c1cc(O)cc(O)c1C2=O	?	?	-2	45µM*	19%[56.1 µM]	/
Fc1ccccc1-c1n[nH]c(=S)n1Cc1ccccc1	/	2%	0	22µM*	/	-3%
CC(Cc1ccccc1)NCc1ccccc1O (stereo unspecified)	7	1%	25	-18%	-3%	-5%
COc1ccc2cc1Oc1ccc(cc1)CC1c3cc(c(OC)cc3CCN1C)Oc1c(OC)c(OC)cc3c1C(C2)N(C)CC3 (stereo unspecified)	/	/	/	/	15%[56.1 µM]	/
CCOC(=O)c1ccc2c(c1)n(CCO)c(C)[n+]2CC	-3	19%	1	50µM*	2%	10%
C=CCN1C(=O)/C(=C/c2ccc3c(c2)CCCN3CCC)C(=O)NC1=S	-1	?	-7	56µM*	/	45µM*
O=C1NC(=O)N(c2ccccc2)C(=O)/C1=C/c1ccc2c(c1)Cc1ccccc1-2	/	/	/	/	-10%	/
Cc1cccc(N=Nc2ccc(N(C)C)cc2)c1	?	11µM*	-72*	14µM*	24%	7.1µM*
FC1(F)C(F)(F)C(F)(F)C2(F)C(F)(F)C(F)(F)C(F)(F)C(F)(F)C2(F)C1(F)F (stereo unspecified)	/	/	/	/	21%	/
CC(Cc1ccccc1)NCC(=O)Nc1cc(N(C)C)nc2ccccc12 (stereo unspecified)	9	?	7	1.1µM*	/	35µM*
COc1cccc(CCNCc2ccc(SC)cc2)c1	2	?	-17	25µM*	-9%	50µM*
CN1C(=O)/C(=C/C=C/c2ccco2)C(=O)NC1=S	-17	11µM*	?	?	/	32µM*
CN1CCN(Cc2ccc(Br)s2)CC1	6	?	4	5.6µM*	?	?
C=C(C)CCl	/	/	/	/	18%	/
SMILES	CtBP-E1A blk	HP1b binding inh	Six1-Eya2 blk	JMJD2A Tudor inh	TDP1 inh	BAZ2B block
O=[As]O[As]=O (stereo unspecified)	/	/	/	/	2%	/
ClCC(Cl)Cl	/	/	/	/	2%	/
COc1cc2c(cc1O)C(CCc1ccc(Cl)cc1)N(C)CC2 (stereo unspecified)	/	/	/	/	10%	/
O=C1NC(=O)C(=Cc2ccc(Sc3ccccc3)o2)C(=O)N1	6	3%	-3	?	-10%	?
CN1C(=O)C(=Cc2ccc(N3CCOCC3)o2)C(=O)N(C)C1=S	-2	-22%	12	-19%	7%	?
Oc1cccc2cccnc12	/	-2%	/	?	11%	10µM*
Cc1ccc(S(=O)(=O)N(CC(=O)NCCSc2ccc(Cl)cc2)c2ccccc2C)cc1	/	52%	/	2%	7%	-17%
C=C(Cl)CCl	/	/	/	/	5%	/
Cc1oc(-c2cccc(Cl)c2)nc1CN1CCC(C(=O)NCCCN2CCN(c3cccc(Cl)c3)CC2)CC1	/	-8%	/	32µM*	6%	28µM*
COc1ccccc1NC(=O)c1cc[n+](C)cc1	/	16%	2	-4%	/	?
Cc1cc(/C=C2\C(=O)NC(=O)N(Cc3ccccc3Cl)C2=O)c(C)n1-c1ccc(C(=O)O)cc1	2	71µM*	-16	?	22µM*	50µM*
CC(=O)Oc1ccc(Cl)c2cccnc12	/	/	/	/	18%	/
COc1ccc2c(c1)NP(=S)(c1ccccc1)N2C (stereo unspecified)	?	35µM*	?	50µM*	/	/
Cn1c(-c2ccccc2)c(P(=S)(c2ccccc2)c2ccccc2)c2ccccc21	/	/	/	-15%	0%	/
COc1ccccc1NC(=O)N(Cc1ccco1)C1CCN(C(C)=O)CC1	/	50%	/	-13%	0%	4%
O=C(COc1ccc(Br)cc1)N1CCN(C2CCCC2)CC1	0	29%	10	-8%	7%	2%
CCCCC1C(=O)NC(=S)NC1=O	/	/	/	/	0%	-26%
CCOc1ccc2cc(C#N)c(=O)oc2c1	/	/	/	/	2%	/
CC1(C)C2CC=C(CN3CCC(O)CC3)C1C2 (stereo unspecified)	0	-21%	6	3.5µM*	/	?
O=c1c2ccccc2[se]n1-c1ccccc1	?	?	-8	8.9µM*	11%	1.4µM*
Nc1nonc1-n1nnc(C(=O)N/N=C/c2ccc3c(c2)OCO3)c1CSc1ccccc1	0	52%	-1	1%	-4%	-6%[57.1 µM]
O=C1NC(=O)N(c2ccccc2)C(=O)/C1=C/C=C/c1ccco1	3	-19%	-9	-29%	/	-35%
Cc1cccc(C)c1OCc1n[nH]c(=S)n1N	/	-18%	6	18µM*	2%	?
CN(C)CCCN=Cc1c(O)n(CCc2ccccc2)c(=O)[nH]c1=O	-1	50%	0	-5%[57.1 µM]	5%	3%
CCOc1cc2c(cc1OCC)-n1cccc1C(c1c(O)cccc1OC)NC2 (stereo unspecified)	-29	-23%	?	50µM*	/	45µM*
